Bioassay records (PubChem)
An excerpt weighted towards active compounds, which were near 7.3% of everything screened.
Rab9 promoter act – activates the Rab9 promoter. Huh7 Rab9 promoter-luciferase reporter, luminescence, 24 h. AID 485297. Potency, µM (top dose mostly 9.22 µM), for the others: at the top dose activation, negative = inhibition, actives largely listed as activators. 320,000 tested, 2.8% active; note: % of control where 0% means no effect; nearly all actives have a fitted effect of over 60% in size
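Luminescence from Amplite-detected luciferase (10 minutes, ambient) reports Rab9 promoter activation. Before that, stable Rab9-luciferase Huh7 cells (1500/well, reduced-serum OP-MEM I plus 10% FBS) were exposed to compound for 24 hours at 37C.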
FLuc modulator – counter-screen for miR-21 project: firefly luciferase inhibitors or activators. purified FLuc, Km substrates, luminescence inhibition. P08659. 360,000 tested, 6.9% active. AID 588342. Potency, µM (doses to about 57.5 µM), without a hit: at the highest dose activity change, negative = inhibition, actives largely listed as inhibitors;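 note: plate controls were vehicle for no effect and reference inhibitor for full effect; nearly all actives have a fitted effect of over 55% in size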
Target sequence (P08659 whole entry, looked up): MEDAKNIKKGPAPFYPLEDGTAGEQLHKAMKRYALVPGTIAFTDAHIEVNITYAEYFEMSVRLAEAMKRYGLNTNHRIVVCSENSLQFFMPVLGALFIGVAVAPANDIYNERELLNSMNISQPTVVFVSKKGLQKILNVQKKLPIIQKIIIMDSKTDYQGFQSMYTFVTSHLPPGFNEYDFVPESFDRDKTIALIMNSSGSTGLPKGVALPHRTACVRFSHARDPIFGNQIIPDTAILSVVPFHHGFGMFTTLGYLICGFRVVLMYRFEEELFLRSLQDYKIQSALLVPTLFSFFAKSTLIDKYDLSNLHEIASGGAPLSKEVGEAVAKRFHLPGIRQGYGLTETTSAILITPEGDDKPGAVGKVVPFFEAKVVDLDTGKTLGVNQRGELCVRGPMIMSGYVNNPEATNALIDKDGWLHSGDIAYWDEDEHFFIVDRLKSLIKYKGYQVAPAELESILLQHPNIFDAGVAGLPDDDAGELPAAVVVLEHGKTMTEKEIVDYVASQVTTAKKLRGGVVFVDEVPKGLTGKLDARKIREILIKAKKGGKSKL
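Biochemical qHTS of compounds, final roughly 60 µM downward over six points, against 10 nM purified firefly luciferase using Km concentrations of substrates (10 uM D-luciferin, 10 uM ATP) in Tris acetate pH 7.5 buffer; luminescence output.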
Luc counter – Kinase-Glo luciferase inhibition (counter-screen); Kinase-Glo luciferase, ATP luminescence, 8 min; Potency, µM (series often up to 38.3 µM), for inactives: at the highest dose activity change, negative = inhibition, actives largely listed as inhibitors; Q27757; 200,000 tested, 0.28% active; AID 1379; note: % is set by controls: 0 for no effect and ±100 for the full control effect; nearly all actives have a fitted effect of over 60% in size
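Compound is pinned into ATP-containing buffer (10 uM ATP, imidazole pH 7.2, 7 mM MgCl2). Kinase-Glo luciferase reagent is then added. Light output is recorded following an 8-min room-temperature incubation.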
NPC1 prom act – activators of NPC1 promoter | AID 485313 | 320,000 tested, 2.4% active | Potency, µM (titrated, usually from 9.22 µM), inactives show top-dose activation, most hits filed as activators | Huh7 NPC1 promoter luciferase reporter, 24 h; note: % of control where 0% means no effect; nearly all actives have a fitted effect of over 60% in size
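Quantitative HTS used a cell-based reporter: Huh7 cells stably bearing the NPC1 promoter upstream of luciferase were treated with compounds for 24 h, and promoter activation was read as luminescence.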
ELG1 genotoxic – genotoxicity induction in ELG1-luciferase HEK293T cells; HEK293T ELG1-luciferase reporter, luminescence, 16 h; Potency, µM (highest dose often 46 µM), for inactives: top-dose activity change, positive = activation, most hits filed as activators; 330,000 tested, 1.3% active; note: % of control where 0% means no effect; nearly all actives have a fitted effect of over 60% in size
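Luminescence read-out: rising ELG1-luciferase signal, reflecting elevated ELG1 protein under genetic stress, flags genotoxic compounds. Cells were treated for 16 hr at 37 °C before ONE-Glo detection.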
SMN2 splice up – enhancers of SMN2 splice variant expression | HEK293 SMN2-luciferase splicing reporter, luminescence, 30-36 h | Potency, µM (titrated, usually from 46.1 µM), without a hit: at the highest dose activity change, positive = activation, actives largely listed as activators | 210,000 tested, 2.8% active | AID 1458; note: % of control where 0% means no effect; nearly all actives have a fitted effect of over 55% in size
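HEK293 cells carry an SMN2 minigene-luciferase reporter in which exon 7 inclusion puts luciferase in frame. Cells were seeded at 2000 cells/well, attached for 10-12 hours, then exposed to compounds for 30-36 hours at 37C before ONE-Glo luminescence.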
* hit, by the source's call; u = inconclusive; x = not tested or not shown; [ ] = another dose, or the depositor's remark. Calls come from the whole dose curve; as a rule, active = well fitted curve in the direction sought with a large enough effect; inconclusive = small, poorly fitted or top-dose-only effect, or another doubt; inactive = no such curve, though single readings can be large; an effect the other way counts as inactive or inconclusive. Potency is the fitted concentration of half-maximal effect.

SMILES | Rab9 promoter act | FLuc modulator | Luc counter | NPC1 prom act | ELG1 genotoxic | SMN2 splice up
C/C=C/C1=CC2=CC(=O)C(C)(OC(=O)c3c(C)cc(O)cc3O)C(=O)C2=CO1 (stereo not given) | x | x | -2% | x | x | 4%
Cc1occc1C(=O)Nc1ccc(S(N)(=O)=O)cc1 | 7% | u | -16% | 0% | 2% | 8%
CCOC(=O)c1[nH]c(C)c(C(=O)NCCC2=CCCCC2)c1C | u | -5% | -2% | 27% | u | 6%
COc1ccc(C(=O)/C=C/c2cn(CN3CCN(C)CC3)c3ccccc23)cc1 | 27% | 6µM* | -3% | 21% | u | -55%
COc1cccc(Cn2c(=O)c(-c3ccc(F)c(F)c3)nc3cncnc32)c1 | x | x | 0% | x | x | -37%
COc1ccc(C2CC(c3ccccc3)=NN2c2ccc(N)cc2)cc1 (stereo not given) | 4% | 9.5µM* | -7% | -5% | 13% | 8%
O=C(NC1CCCC1)O[C@@H]1C(=O)c2cc(Br)ccc2O[C@H]1c1ccc2c(c1)OCO2 | x | x | -2% | x | x | 2%
Cc1ccc(NC(=O)c2cc3ccccc3cc2O)cc1 | 2.8µM* | 1.1µM* | x | 2µM* | u | x
Cc1ccc2nc(-c3cccc(S(=O)(=O)N4CCCC4)c3)cn2c1 | 0% | 6.7µM* | x | -1% | 7% | x
O=C(NCCSc1ccccn1)c1ccc(Cl)cc1Cl | 1.1µM* | u | 0% | 0.79µM* | -10% | 3.2µM*
COC(=O)c1c(C)[nH]c(O)c1C=Nc1ccc(C(C)C)cc1 | u | 8.5µM* | -5% | u | u | 14%
c1cc(CSc2ncnc3nc[nH]c23)ccn1 | x | x | -5%[7.66 µM] | x | x | -7%[9.22 µM]
O=[N+]([O-])c1ccc(N2CCN(c3nc(-c4ccc(Cl)cc4)cs3)CC2)cc1 | -9% | 6% | -6% | -1% | -11% | -46%
O=C(CN1C(=O)c2ccccc2S1(=O)=O)c1ccc2c(c1)OCCO2 | -47% | 5.4µM* | x | -37% | -12% | x
O=C(CSc1nnc(-c2ccccc2)o1)N1CCCc2ccccc21 | x | -14% | x | x | x | 3%
NC1=NC(=O)/C(=C\c2ccco2)S1 | 0% | 17µM* | x | -3% | 2% | x
COC(=O)C1CCCCN1C(=O)CCc1nnc(CCc2c[nH]c3ccccc23)o1 (stereo not given) | -2% | 2% | 2% | -23% | 0% | x
COc1ccc(C(=O)COC(=O)c2ccn(C)n2)cc1 | u | 17µM* | x | 3.5µM* | u | x
COc1ccc(Br)cc1CNC(=O)c1cc(=O)[nH]c2ccc(S(=O)(=O)N3CCCCC3)cc12 | x | -2% | x | x | x | x
COc1ccc2nc(NC(=O)Nc3ccccc3OC)sc2c1 | 0.63µM* | 0.95µM* | x | u | u | x
COc1ccc(-c2nc3n(n2)C(c2ccccc2OC)C(C(=O)Nc2cccnc2)=C(C)N3)cc1 (stereo not given) | x | 0% | x | x | x | -1%
Cc1ccc(NC(=S)NC(=O)/C=C/c2ccco2)c(O)c1 | 13% | u | -1% | -3% | 6% | 14%
Clc1ccc(Nc2nc3cccnc3s2)cc1 | 2.5µM* | u | 0% | 2.8µM* | u | 13µM*
COc1cc(C)ccc1OCc1cc(C(=O)N(Cc2c(C)nn(C)c2C)C2CC2)no1 | u | 12µM* | x | u | 14% | x
COc1ccc(NC(=O)CCc2c(C)nn(-c3ccc(N4CCOCC4)nn3)c2C)cc1Cl | x | 21µM* | x | x | x | x
SMILES | Rab9 promoter act | FLuc modulator | Luc counter | NPC1 prom act | ELG1 genotoxic | SMN2 splice up
CCOC(=O)C1=C(CS(=O)(=O)c2ccc(C)cc2)NC(=O)NC1c1ccc(C(C)C)cc1 (stereo not given) | x | 4% | x | x | x | -48%
CCn1c(=NC(=O)c2ccc(S(=O)(=O)N3CCCCC3)cc2)sc2cccc(OC)c21 | x | 2% | x | x | x | u
c1csc(CSc2nc3ccccc3s2)c1 | 3.5µM* | 4.8µM* | -12% | u | 15µM* | u
COc1ccc(Cc2nc3ccc(C(=O)NCc4cc(C)no4)cc3o2)cc1 | 3.5µM* | 13µM* | x | 4µM* | 16µM* | x
CN(C)C(=O)c1ccc(NC(=O)Cn2nnnc2-c2ccccc2F)cc1 | x | 4% | x | x | x | -6%
O=C(COC(=O)c1cccs1)c1ccc2c(c1)OCCO2 | 0.32µM* | 0.076µM* | 2.5µM* | 1.6µM* | 10µM* | -10%
COc1ccccc1N1C(=N)S/C(=C\c2ccc(-c3ccccc3C(=O)O)o2)C1=O | -2% | u | 2% | -3% | 3% | -5%
c1ccc2sc(N3CCOCC3)nc2c1 | u | u | -7% | u | u | u
COc1ccc(C)cc1NC(=O)NC1CCCCCCC1 | 0% | 15µM* | x | -2% | -1% | x
COc1ccc(NC(=O)Cn2ccn(-c3ccccc3)c(=O)c2=O)cc1 | x | -1% | x | x | x | x
COc1ccc(O)c(/C=N/N=C2/C(=O)Nc3ccccc32)c1 | 1% | 4.8µM* | -5% | -2% | 5% | -4%
COc1ccccc1-n1c(=O)n(C)c2c(C(N)=O)nc(-c3cc(OC)c(OC)c(OC)c3)nc21 | x | -4% | x | x | x | x
O=C(Nc1ccccc1)Nc1ccccc1C(=O)NCC1CC1 | -3% | 15µM* | x | -1% | -1% | x
O=C(Nc1cccc(-c2nc3ccccc3[nH]2)c1)c1cccc(NC(=O)c2ccco2)c1 | 1% | u | -6% | 19% | -23% | -90%
CCOc1ccc(C(=O)/C=C/Nc2ccc(S(=O)(=O)N=C(N)N)cc2)cc1 | 0% | -6% | -2% | 7% | u | 23%
COC(=O)C1=C(C(=O)OC)[C@@H]2N(C)c3ccccc3[C@@]23C[C@@H](C(=O)OC)N(S(=O)(=O)c2ccc(OC)cc2)C3=N1 | x | x | -8%[7.66 µM] | x | x | 9%[9.22 µM]
COc1cc2nc(SCC(=O)Nc3cccc(C)c3)n3nc(CCn4c(C)nc5ccccc54)nc3c2cc1OC | x | -3% | x | x | x | 0%
CCc1ccc(NC(=O)CCn2c(-c3ccc(OC)cc3)cc(C(C)=O)c2C)cc1 | x | -1% | x | x | x | x
CCCc1ccc(OCC(=O)O)cc1 | -2% | u | 3% | 0% | 0% | -5%
C/C(=N\NC(=O)c1c(C)nc2ccccn12)c1ccco1 | 2.5µM* | u | -30% | u | u | 10µM*
Cc1sc2nc3c(SC(C)C(=O)O)cc(C(=O)c4ccccc4O)cn3c(=O)c2c1C (stereo not given) | -11% | 21µM* | 2% | -5% | 5% | 13%
CCn1nc(C)c2c(-c3ccccc3)cc(=O)n(C(C)C(=O)NCCC(C)C)c21 (stereo not given) | x | -14% | x | x | x | x
COc1cccc(NC(=O)C(C)n2c(=O)cc(C(F)(F)F)c3c(C)nn(C)c32)c1 (stereo not given) | x | -3% | x | x | x | x
CCc1ccc(/C=C/C(=O)C2C(=O)c3ccccc3C2=O)cc1 | u | 0.43µM* | -12% | u | 1% | u
COc1ccc(OC(=O)c2ccc(Cl)cc2)c(C(C)=O)c1 | -3% | u | x | -5% | 15% | x
CC(=O)c1ccc(Nc2nc(=O)c3cccnc3s2)cc1 | x | -10% | -1% | x | x | u
